PubChem BioAssay
Calls of active or inactive are those of the source.

Columns and labels:
[1] = system: PRMT1 (protein arginine N-methyltransferase 1); assay: PRMT1 binders on small-molecule microarrays, primary screen, biochemical, small-molecule microarray, 635 nm fluorescence (AID 1088); settings: small-molecule microarray binding, higher = more signal;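 also: binding of Prmt1 protein to compounds spotted on small-molecule microarray slides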
[2] = yeast growth modulation, basal conditions, primary screen, YJM789 clinical isolate, OD600, 24 h (AID 1089);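 also: growth of clinical yeast isolate S. cerevisiae YJM 789 seeded 1000 cells per well; test concentration not given here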; settings: S. cerevisiae YJM789 growth, higher = more signal, called active from +8 up or from −8 down
[3] = fission yeast growth modulation, primary screen, strain 972, OD600, 24 h, no modulator (AID 1090);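 also: basal condition with compound alone and no growth modifier present; test concentration not given here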; settings: S. pombe 972 growth, higher = more signal, called active from +8 up or from −8 down
[4] = S. cerevisiae growth modulation with rapamycin, primary screen, strain BY4716, OD600, 96 h (AID 1091); settings: higher = more signal, called active from +8 up or from −8 down; also: test concentration not given here
[5] = target: Torsin-1A-interacting protein 2 (Homo sapiens) (UniProt Q8NFQ8); assay: LULL1 binders on small-molecule microarray, primary screen, cell lysate, human LULL1 lysate, 635/667 nm fluorescence (AID 1092); settings: hLULL1 lysate binding, 635 nm fluorescence, higher = more signal;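 also: probe is lysate of COS7 cells overexpressing human LULL1; score merges per-feature 667 nm fluorescence with signal-to-noise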
[6] = E. coli growth modulation, two-sided OD650, primary screen, E. coli filamentation project, strain DRC41, 24 h (AID 1093); settings: OD650, 24 h, higher = more signal, called active from +8 up or from −8 down;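 also: MC1000 strain lacking acrAB efflux and sulA so SOS filamentation is blocked; test concentration not given here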
[7] = small-molecule microarray binders of probe aLefty2, primary screen, biochemical, biotinylated probe, 635/667 nm fluorescence (AID 1094); settings: higher = more signal;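 also: score merges spot fluorescence near 667 nm with spot signal-to-noise ratio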
[8] = system: Noggin (protein binding on small-molecule microarray); assay: Noggin binders on small-molecule microarray, primary screen, biochemical, 635/667 nm fluorescence (AID 1095); settings: 635 nm fluorescence, higher = more signal;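 also: score merges 667 nm feature fluorescence with signal to noise over triplicate slides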
[9] = target: Neurogenic locus notch homolog protein 3 (Homo sapiens) (UniProt Q9UM47); assay: NOTCH3 binders on small-molecule microarray, primary screen, biochemical, 635/667 nm fluorescence (AID 1096); settings: NOTCH3 binding, 635 nm fluorescence, higher = more signal
[10] = small-molecule microarray binders of probe aEGFR, primary screen, biochemical, biotinylated probe, 635/667 nm fluorescence (AID 1097); settings: higher = more signal;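 also: probe is a biotinylated anti-EGFR antibody binding compounds printed on slides; score combines fluorescence near 667 nm and signal to noise of each spot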
[11] = system: Plasmodium falciparum Sir2 (PF13_0152, Sir2A); assay: pfSir2 binders on small-molecule microarrays, primary screen, biochemical, small-molecule microarray, 635 nm fluorescence (AID 1098); settings: small-molecule microarray binding, fluorescence 635 nm; higher = more signal;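 also: score merges spot fluorescence intensity with its signal-to-noise ratio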
[12] = small-molecule microarray binders of probe aDKK1, primary screen, biochemical, biotinylated probe, 635/667 nm fluorescence (AID 1099); settings: higher = more signal;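 also: score merges 667nm spot fluorescence with signal to noise across triplicate slides; reference of the scale not given here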
[13] = small-molecule microarray binders of probe aCHRDL2, primary screen, biochemical, biotinylated probe, 635/667 nm fluorescence (AID 1100); settings: higher = more signal
[14] = splicing luciferase reporter signal modulators, primary screen, spliceosome inhibition project, cell-based, HEK293, splice +/- reporter (AID 1101); settings: luminescence, 24 h, higher = more signal, called active from +8 up or from −8 down;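 also: HEK293 cells carrying a splicing-competent luciferase reporter gene; test concentration not given here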
[15] = target: Fibroblast growth factor 10 (Homo sapiens) (UniProt O15520); assay: FGF10 binders on small-molecule microarrays, primary screen, biochemical, small-molecule microarray, 635 nm fluorescence (AID 1102); settings: FGF10 binding, fluorescence 635 nm, higher = more signal
[16] = system: glycogen synthase kinase-3 (GSK3A per assay name; protocol says GSK3B); assay: GSK3 binders on small-molecule microarrays, primary screen, biochemical, small-molecule microarray, 635 nm fluorescence, GSK3A (AID 1103); settings: small-molecule microarray binding, fluorescence 635 nm; higher = more signal; also: the record names both GSK3A and GSK3B
[17] = target: Epidermal growth factor receptor (Homo sapiens) (UniProt P00533); assay: EGFR binders on small-molecule microarrays, primary screen, biochemical, small-molecule microarray, 635 nm fluorescence (AID 1104); settings: EGFR binding, higher = more signal;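 also: score merges 667 nm emission intensity with spot signal to noise over triplicate slides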
[18] = target: Follistatin-related protein 3 (Homo sapiens) (UniProt O95633); assay: FSTL3 binders on small-molecule microarrays, primary screen, biochemical, small-molecule microarray, 635 nm fluorescence (AID 1105); settings: FSTL3 binding, higher = more signal;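 also: score merges emission near 667 nm and signal to noise per printed spot across three slides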
[19] = target: Dickkopf-related protein 1 (Homo sapiens) (UniProt O94907); assay: DKK1 binders on small-molecule microarrays, primary screen, biochemical, small-molecule microarray, 635 nm fluorescence scan (AID 1106); settings: DKK1 binding, higher = more signal;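 also: score merges emission near 667 nm with signal to noise over three replicate slides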
[20] = system: Inhibin beta A chain (activin A); assay: INHBA (activin A) binders on microarrays, primary screen, biochemical, small-molecule microarray, 635 nm fluorescence scan (AID 1107); settings: small-molecule microarray binding, higher = more signal;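 also: mouse activin A protein probed at 4.33 µg/mL on printed slides; score merges bound-protein fluorescence near 667 nm with spot signal-to-noise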

Torsin-1A-interacting protein 2 (Homo sapiens), sequence (Q8NFQ8 whole entry, looked up): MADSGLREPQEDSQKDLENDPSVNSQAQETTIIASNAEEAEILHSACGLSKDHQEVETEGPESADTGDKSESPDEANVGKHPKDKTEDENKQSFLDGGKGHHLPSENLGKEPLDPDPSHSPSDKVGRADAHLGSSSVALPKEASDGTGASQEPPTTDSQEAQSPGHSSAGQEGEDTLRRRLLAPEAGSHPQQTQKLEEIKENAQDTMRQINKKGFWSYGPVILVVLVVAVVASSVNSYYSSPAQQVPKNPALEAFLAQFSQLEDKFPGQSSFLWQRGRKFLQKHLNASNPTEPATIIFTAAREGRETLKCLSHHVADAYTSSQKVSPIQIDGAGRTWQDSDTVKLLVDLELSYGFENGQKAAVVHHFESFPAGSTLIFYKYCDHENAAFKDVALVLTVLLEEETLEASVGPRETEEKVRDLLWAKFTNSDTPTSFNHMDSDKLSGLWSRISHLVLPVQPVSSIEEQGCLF
Neurogenic locus notch homolog protein 3 (Homo sapiens), sequence (Q9UM47 whole entry, looked up): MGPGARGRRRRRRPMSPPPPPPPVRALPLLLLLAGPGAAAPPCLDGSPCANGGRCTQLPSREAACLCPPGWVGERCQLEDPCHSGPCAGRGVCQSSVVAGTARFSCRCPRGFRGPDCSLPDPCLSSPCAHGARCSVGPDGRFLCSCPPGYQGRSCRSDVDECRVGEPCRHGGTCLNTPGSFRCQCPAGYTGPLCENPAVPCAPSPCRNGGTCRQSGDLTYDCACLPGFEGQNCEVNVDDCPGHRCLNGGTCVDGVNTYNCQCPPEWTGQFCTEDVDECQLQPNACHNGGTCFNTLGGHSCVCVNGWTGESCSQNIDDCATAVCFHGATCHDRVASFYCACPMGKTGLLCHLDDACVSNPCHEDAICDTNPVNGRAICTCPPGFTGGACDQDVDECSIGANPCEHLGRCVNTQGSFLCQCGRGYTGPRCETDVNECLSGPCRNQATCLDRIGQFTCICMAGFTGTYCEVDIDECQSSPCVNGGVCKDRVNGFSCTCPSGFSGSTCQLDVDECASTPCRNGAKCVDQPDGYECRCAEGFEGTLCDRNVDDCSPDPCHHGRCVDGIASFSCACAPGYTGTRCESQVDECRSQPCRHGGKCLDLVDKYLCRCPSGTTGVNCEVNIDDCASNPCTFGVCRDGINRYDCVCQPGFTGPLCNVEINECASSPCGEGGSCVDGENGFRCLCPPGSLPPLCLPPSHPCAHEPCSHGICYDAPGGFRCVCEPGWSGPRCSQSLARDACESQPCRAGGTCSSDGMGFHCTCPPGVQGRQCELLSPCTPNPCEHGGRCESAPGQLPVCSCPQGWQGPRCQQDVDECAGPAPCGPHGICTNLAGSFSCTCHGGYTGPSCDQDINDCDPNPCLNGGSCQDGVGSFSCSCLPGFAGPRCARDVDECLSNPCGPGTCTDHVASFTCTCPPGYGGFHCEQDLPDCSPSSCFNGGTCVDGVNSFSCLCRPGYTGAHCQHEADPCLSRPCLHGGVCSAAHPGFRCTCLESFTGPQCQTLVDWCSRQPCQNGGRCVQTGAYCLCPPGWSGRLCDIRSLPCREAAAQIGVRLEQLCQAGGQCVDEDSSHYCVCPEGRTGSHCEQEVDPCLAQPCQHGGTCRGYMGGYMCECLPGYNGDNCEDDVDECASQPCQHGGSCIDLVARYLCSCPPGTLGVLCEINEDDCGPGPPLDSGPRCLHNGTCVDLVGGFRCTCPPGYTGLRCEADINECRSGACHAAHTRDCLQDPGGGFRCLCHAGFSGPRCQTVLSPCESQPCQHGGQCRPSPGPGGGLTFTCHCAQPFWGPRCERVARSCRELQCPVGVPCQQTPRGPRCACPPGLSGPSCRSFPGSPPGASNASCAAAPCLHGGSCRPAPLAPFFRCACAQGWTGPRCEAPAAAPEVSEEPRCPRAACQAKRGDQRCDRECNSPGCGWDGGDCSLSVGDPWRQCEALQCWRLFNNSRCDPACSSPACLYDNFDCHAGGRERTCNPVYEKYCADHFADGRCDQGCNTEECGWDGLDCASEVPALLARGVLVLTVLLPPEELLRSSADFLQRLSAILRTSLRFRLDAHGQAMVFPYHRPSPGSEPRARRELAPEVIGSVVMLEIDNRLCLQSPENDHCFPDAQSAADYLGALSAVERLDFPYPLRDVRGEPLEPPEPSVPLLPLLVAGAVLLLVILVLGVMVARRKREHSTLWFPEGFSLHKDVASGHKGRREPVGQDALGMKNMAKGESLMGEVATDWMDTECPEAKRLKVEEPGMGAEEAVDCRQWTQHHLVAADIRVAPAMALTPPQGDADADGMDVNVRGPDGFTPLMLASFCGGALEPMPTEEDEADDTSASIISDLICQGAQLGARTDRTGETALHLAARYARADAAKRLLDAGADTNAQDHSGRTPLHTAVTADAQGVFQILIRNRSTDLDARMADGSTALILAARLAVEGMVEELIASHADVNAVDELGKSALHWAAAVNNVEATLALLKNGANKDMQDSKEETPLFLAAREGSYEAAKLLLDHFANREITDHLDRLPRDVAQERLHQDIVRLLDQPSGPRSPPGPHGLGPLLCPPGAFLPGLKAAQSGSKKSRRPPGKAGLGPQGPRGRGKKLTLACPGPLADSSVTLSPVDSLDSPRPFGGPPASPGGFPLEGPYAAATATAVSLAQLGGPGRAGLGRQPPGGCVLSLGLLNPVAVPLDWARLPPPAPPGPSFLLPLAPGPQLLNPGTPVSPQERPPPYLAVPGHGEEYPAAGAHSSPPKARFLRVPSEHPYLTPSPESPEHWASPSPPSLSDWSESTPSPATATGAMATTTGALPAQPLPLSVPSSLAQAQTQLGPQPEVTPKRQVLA
Follistatin-related protein 3 (Homo sapiens), sequence (O95633 whole entry, looked up): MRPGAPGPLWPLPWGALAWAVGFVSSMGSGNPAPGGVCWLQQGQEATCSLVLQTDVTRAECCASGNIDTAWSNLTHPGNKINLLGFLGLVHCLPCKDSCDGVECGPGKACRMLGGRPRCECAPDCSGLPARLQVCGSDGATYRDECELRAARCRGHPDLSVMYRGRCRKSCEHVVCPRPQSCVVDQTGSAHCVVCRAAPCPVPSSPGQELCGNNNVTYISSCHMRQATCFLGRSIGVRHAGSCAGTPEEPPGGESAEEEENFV
Fibroblast growth factor 10 (Homo sapiens), sequence (O15520 whole entry, looked up): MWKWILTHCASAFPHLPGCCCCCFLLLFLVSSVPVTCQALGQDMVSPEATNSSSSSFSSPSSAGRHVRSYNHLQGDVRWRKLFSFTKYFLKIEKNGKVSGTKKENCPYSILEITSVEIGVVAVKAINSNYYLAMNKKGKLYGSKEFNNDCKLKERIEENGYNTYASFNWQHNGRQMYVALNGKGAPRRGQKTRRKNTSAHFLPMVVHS
Epidermal growth factor receptor (Homo sapiens), sequence (P00533 whole entry, looked up): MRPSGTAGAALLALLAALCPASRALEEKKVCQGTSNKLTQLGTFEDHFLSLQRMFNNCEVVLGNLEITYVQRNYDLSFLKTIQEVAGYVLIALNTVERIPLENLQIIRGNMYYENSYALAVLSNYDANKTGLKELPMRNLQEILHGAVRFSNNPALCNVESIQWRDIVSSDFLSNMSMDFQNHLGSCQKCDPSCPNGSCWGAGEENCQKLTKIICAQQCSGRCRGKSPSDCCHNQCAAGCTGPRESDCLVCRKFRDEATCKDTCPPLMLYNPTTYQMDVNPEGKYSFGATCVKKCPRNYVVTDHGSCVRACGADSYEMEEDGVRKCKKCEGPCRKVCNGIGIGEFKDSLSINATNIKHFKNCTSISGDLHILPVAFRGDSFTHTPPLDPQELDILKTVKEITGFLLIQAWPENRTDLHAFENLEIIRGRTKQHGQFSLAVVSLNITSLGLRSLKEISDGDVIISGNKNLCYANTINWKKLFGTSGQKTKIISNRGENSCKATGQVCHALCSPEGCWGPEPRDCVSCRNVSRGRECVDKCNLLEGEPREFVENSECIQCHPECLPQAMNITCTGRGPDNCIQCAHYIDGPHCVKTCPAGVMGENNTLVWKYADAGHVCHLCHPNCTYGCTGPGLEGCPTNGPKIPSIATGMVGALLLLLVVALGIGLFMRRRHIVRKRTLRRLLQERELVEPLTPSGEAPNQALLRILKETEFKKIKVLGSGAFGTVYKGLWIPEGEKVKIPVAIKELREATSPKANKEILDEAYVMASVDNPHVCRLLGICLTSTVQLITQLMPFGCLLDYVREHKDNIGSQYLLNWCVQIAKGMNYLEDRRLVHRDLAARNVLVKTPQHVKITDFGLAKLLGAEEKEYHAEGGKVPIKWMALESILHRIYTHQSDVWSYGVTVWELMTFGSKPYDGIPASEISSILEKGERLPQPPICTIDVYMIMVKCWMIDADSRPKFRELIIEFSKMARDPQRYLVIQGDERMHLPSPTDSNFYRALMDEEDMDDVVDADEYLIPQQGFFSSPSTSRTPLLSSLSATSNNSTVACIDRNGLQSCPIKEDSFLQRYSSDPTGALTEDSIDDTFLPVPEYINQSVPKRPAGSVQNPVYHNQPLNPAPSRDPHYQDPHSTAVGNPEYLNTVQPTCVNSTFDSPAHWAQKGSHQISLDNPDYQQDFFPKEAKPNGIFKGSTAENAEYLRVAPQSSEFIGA
Dickkopf-related protein 1 (Homo sapiens), sequence (O94907 whole entry, looked up): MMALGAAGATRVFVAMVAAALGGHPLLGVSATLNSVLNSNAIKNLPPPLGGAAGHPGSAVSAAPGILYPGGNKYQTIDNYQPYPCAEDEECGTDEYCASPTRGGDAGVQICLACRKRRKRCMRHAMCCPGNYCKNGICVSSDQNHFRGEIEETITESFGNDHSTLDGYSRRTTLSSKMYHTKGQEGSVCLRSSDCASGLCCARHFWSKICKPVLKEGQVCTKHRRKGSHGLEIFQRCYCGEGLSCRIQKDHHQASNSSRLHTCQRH

Structure (SMILES) | composite z-score [1] | z-score [2] | z-score [3] | z-score [4] | composite z-score [5] | z-score [6] | composite z-score [7] | composite z-score [8] | composite z-score [9] | composite z-score [10] | composite z-score [11] | composite z-score [12] | composite z-score [13] | z-score [14] | composite z-score [15] | composite z-score [16] | composite z-score [17] | composite z-score [18] | composite z-score [19] | composite z-score [20]
C#Cc1cc2ccccc2oc1=O | 0.914 | -1.81 (inactive) | -7.83 (inactive) | -1.11 (inactive) | 0.969 | -1.45 (inactive) | -0.313 | -2.71 | -1.32 | -0.325 | 0.253 | -0.265 | 0.256 | 3.33 (inactive) | -0.347 | -0.748 | -2.35 | -2.4 | -1.87 | -1.73
COCCOC(=O)N1C(=O)[C@@]2(c3cc(C#CC4(O)CCCCCC4)ccc31)[C@H](C(=O)N1CCc3cc(OC)c(OC)cc3C1)[C@H]1C(=O)O[C@H](c3ccccc3)[C@H](c3ccccc3)N1[C@@H]2c1ccc(OCCO)cc1 | 1.54 | 1.98 (inactive) | 0.932 (inactive) | 4.4 (inactive) | 2.03 | 0.0446 (inactive) | -0.0585 | 1.3 | 1.09 | -0.0234 | 0.868 | -0.208 | -0.219 | 0.058 (inactive) | 0.891 | 1.3 | 0.626 | 1.04 | 0.95 | 0.25
O=C1O[C@H](c2ccccc2)[C@H](c2ccccc2)N2[C@H]1[C@@H](C(=O)O)[C@]1(C(=O)Nc3ccc(C#CCCO)cc31)[C@H]2c1ccccc1OCCO | 1.09 | 0.642 (inactive) | -0.495 (inactive) | 0.224 (inactive) | 2.97 | 0.18 (inactive) | -0.13 | 0.55 | 0.116 | -0.204 | 0.582 | -0.445 | 0.094 | -0.888 (inactive) | 0.258 | -0.532 | -0.329 | -0.224 | -0.0493 | 0.671
[N-]=[N+]=Nc1ccccc1[C@H]1OC(c2ccc(OCCCO)cc2)=N[C@@]1(Cc1ccccc1)C(=O)NCCN1CCOCC1 | 1.57 | 0.0597 (inactive) | -1.75 (inactive) | 1.72 (inactive) | 3.23 | 1.06 (inactive) | 0.363 | 1.36 | 1.05 | 0.688 | 1.59 | 1.34 | 1.29 | -1.01 (inactive) | 1.3 | 1.28 | 0.81 | 1.37 | 0.196 | 1.13
CCOC(=O)C[C@H]1[C@H](OC(=O)c2cc3ccccc3oc2=O)[C@@H](NC(=O)CC(C)C)c2cc(OCCCO)ccc2N1C(=O)c1ccc2ccccc2n1 | 1.04 | 0.475 (inactive) | 0.376 (inactive) | 0.665 (inactive) | 1.09 | -0.588 (inactive) | -0.0916 | 0.746 | 0.982 | 0.326 | 0.342 | -0.12 | -0.53 | 0.0136 (inactive) | 1.32 | 0.998 | 0.548 | 1.14 | 0.409 | 0.413
